Many of the other results were omitted from the sample, so hits are more common in it than they were.
Tg IFNy HTS: T. gondii growth inhibition with IFN-gamma, primary screen, cell-based; activity change, negative = inhibition, % (test concentration not listed); hit rate 3.8% among 69,000; Toxoplasma gondii growth in IFN-gamma-treated host cells; hits give low values; in the data active means activity change below about -70%, passing the limit was not always enough;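 further: host cells are HeLa cells infected with Toxoplasma gondii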
A number is an active result.

What do the screens show for `CCOC(=O)c1nc(N(CC)c2ccccc2)c2ccccc2n1`?
Tg IFNy HTS: inactive

What do the screens show for `O=C(Nc1cc(C(F)(F)F)cc(C(F)(F)F)c1)NC1CCc2ccccc2O1` (stereo not given)?
Tg IFNy HTS: -82.1

Results for CCN1CCC2(CC1)OC(=O)C(C)=C2C(=O)Nc1cc(F)ccc1F ?
Tg IFNy HTS: inactive

How did CN(C)CCCN1c2ccccc2CCc2ccccc21 do in these assays?
Tg IFNy HTS: inactive

What do the screens show for `CC(C)CN1C[C@@H]2CCN(c3ncc(F)cn3)CC[C@H]2S1(=O)=O`?
Tg IFNy HTS: inactive

What do the screens show for `COCCn1c(COc2ccc(Cl)cc2)nc2ccccc21`?
Tg IFNy HTS: inactive

How did CSc1ccccc1NC(=O)CCC(=O)N(C)C1CCN(C)CC1 do in these assays?
Tg IFNy HTS: inactive

Results for COc1ccc2[nH]c(CN(Cc3cccnc3)Cc3ccccc3F)c(C)c2c1 ?
Tg IFNy HTS: inactive

What do the screens show for `CN1C(=O)c2cc(NC(=O)c3ccc4c(c3)OCO4)ccc2OC[C@H]2O[C@@H](CC(=O)O)CC[C@@H]21`?
Tg IFNy HTS: inactive

What do the screens show for `NCC1CN(Cc2cnc(NCc3ccccc3)nc2)CCO1` (stereo not given)?
Tg IFNy HTS: inactive

What do the screens show for `COc1ccccc1-c1nc(CN(C)S(=O)(=O)c2ccc(C)c(C)c2)c(C)o1`?
Tg IFNy HTS: inactive

Results for CCN1C(=O)CCc2cc(NC(=O)Cc3c(F)cccc3Cl)ccc21 ?
Tg IFNy HTS: inactive

What do the screens show for `CCCN1C(=O)CCc2cc(NC(=O)c3cc(F)cc(F)c3)ccc21`?
Tg IFNy HTS: inactive

What do the screens show for `Cc1occc1C(=O)N1CCn2cc(Cn3cncn3)nc2C1`?
Tg IFNy HTS: inactive

How did Cc1ccc(-c2nc(CN3C(=O)C(O)(c4ccccc4)c4ccccc43)c(C)o2)cc1 (stereo not given) do in these assays?
Tg IFNy HTS: inactive

What do the screens show for `CCOc1ccccc1C(=O)N1CCC2(CC1)Nc1cc(OC)ccc1-n1cccc12`?
Tg IFNy HTS: inactive

What do the screens show for `CC(C)(C)CC(C)(C)NC(=O)C(Sc1ccccc1N)c1ccccc1` (stereo not given)?
Tg IFNy HTS: -88.3

What do the screens show for `Cc1ccc(C)c(NCc2n[nH]c(=S)n2-c2ccccc2)c1`?
Tg IFNy HTS: inactive

Results for CCOC(=O)c1ccc(NC(=O)N2CCC3(CC2)c2cccn2-c2ccc(C)cc2N3CC)cc1 ?
Tg IFNy HTS: inactive

What do the screens show for `COc1ccc(-c2nc(C)c(CCNC(=O)c3ccc(Cl)cc3)s2)cc1`?
Tg IFNy HTS: inactive

How did CN1CCN(C2=Cc3ccccc3Oc3ccc(Cl)cc32)CC1 do in these assays?
Tg IFNy HTS: inactive

Results for c1ccc(-c2ccc3c(n2)CCc2ccccc2-3)cc1 ?
Tg IFNy HTS: inactive

How did CC(=O)N1CCC2(CC1)c1ncc(C)n1CCN2C do in these assays?
Tg IFNy HTS: inactive

Results for COc1ccc(N(C(=O)c2ccc(NC(C)=O)cc2)C2(C(=O)NCc3ccccc3)CCN(C(C)=O)CC2)cc1 ?
Tg IFNy HTS: inactive

How did c1cncc(CNc2nnc(-c3ccsc3)c(-c3ccsc3)n2)c1 do in these assays?
Tg IFNy HTS: inactive

Results for C=CCO[C@@H]1CN(S(=O)(=O)c2cccnc2)[C@H]2CCCO[C@@H]12 ?
Tg IFNy HTS: inactive

How did Fc1cccc(CNc2nc(-c3nnc(-c4ccc(Cl)cc4)o3)nc3ccccc23)c1 do in these assays?
Tg IFNy HTS: inactive

How did CCn1c(CC2CCN(C(=O)c3c(C)cc(C)n(C)c3=O)CC2)n[nH]c1=O do in these assays?
Tg IFNy HTS: inactive

Results for CCCN(CCC)S(=O)(=O)c1ccc(C(=O)O)cc1 ?
Tg IFNy HTS: inactive

Results for N#Cc1ccc(C(=O)N2CCC(N3CCOCC3)CC2C(=O)O)cc1 (stereo not given) ?
Tg IFNy HTS: inactive

Results for CCS(=O)(=O)N1CCC2(CC1)CC(OC)CO2 (stereo not given) ?
Tg IFNy HTS: -84.8

Results for O=C(O)COCCN1CCN(C(c2ccccc2)c2ccc(Cl)cc2)CC1 (stereo not given) ?
Tg IFNy HTS: inactive

Results for COc1cc(-c2noc(-c3nnn(Cc4nc(-c5ccccc5)oc4C)c3C)n2)cc(OC)c1OC ?
Tg IFNy HTS: inactive

What do the screens show for `COCCN1CCO[C@H]2CN(C(=O)c3ccsc3)C[C@@H]21`?
Tg IFNy HTS: inactive

How did O=C(NC1CCC1)[C@H]1C[C@@H]2CN(C(=O)Nc3ccc(Cl)cc3)C[C@H]1O2 do in these assays?
Tg IFNy HTS: inactive

How did Cc1cccc(-c2nc(CCNC(=O)c3ccco3)cs2)c1 do in these assays?
Tg IFNy HTS: inactive

How did Cn1c(N2CC[C@H](O)C2)nc2cc(C(=O)N3CCC4(CCCO4)CC3)ccc21 do in these assays?
Tg IFNy HTS: inactive

How did Cc1ncc(-c2ccccn2)c(C2CCC(CNC(=O)c3scnc3C)CC2)n1 (stereo not given) do in these assays?
Tg IFNy HTS: inactive

What do the screens show for `CCN1C(=O)CCc2cc(NS(=O)(=O)c3ccc(C)c(F)c3)ccc21`?
Tg IFNy HTS: -72

How did NC(N)=N/N=C/c1c(Cl)cccc1Cl do in these assays?
Tg IFNy HTS: inactive

What do the screens show for `Cc1nn(Cc2nc(-c3ccc(NC(=O)c4ccc(F)cc4F)cc3)oc2C)c(C)c1C`?
Tg IFNy HTS: -100.6

Results for Cc1cccc(C)c1NC(=O)c1c(O)c2ccccc2n(-c2ccccc2)c1=O ?
Tg IFNy HTS: -105

What do the screens show for `Cc1ccc(C(=O)Nc2c(C(=O)NCc3cccnc3)[nH]c3ccc(C)cc23)cc1`?
Tg IFNy HTS: inactive

What do the screens show for `COc1c(O[C@@H]2O[C@H](CO)[C@@H](O)[C@H](O)[C@H]2O)cc2c(c1OC)-c1ccc(SC)c(=O)cc1[C@@H](NC(C)=O)CC2`?
Tg IFNy HTS: inactive

What do the screens show for `Fc1cccc(CSc2nc(NC3CCCCC3)c3ccccc3n2)c1`?
Tg IFNy HTS: -76

What do the screens show for `CCN1c2cc(C)ccc2-n2cccc2C12CCN(S(=O)(=O)c1ccc(C)cc1)CC2`?
Tg IFNy HTS: -86

Results for CCn1c(-c2cc(NC(=O)c3ccncc3)n[nH]2)cc2ccc(OC)cc21 ?
Tg IFNy HTS: -92

What do the screens show for `Cc1oc2ncn3nc(C(C)NC(=O)CCc4ccccc4)nc3c2c1C` (stereo not given)?
Tg IFNy HTS: inactive

How did CCN1c2cc(C)ccc2-n2cccc2C12CCN(C(=O)NC(C)C(=O)OC)CC2 (stereo not given) do in these assays?
Tg IFNy HTS: inactive

What do the screens show for `CSc1sc(C(=O)Sc2ccc(Cl)cc2)cc1S(=O)(=O)C(C)C`?
Tg IFNy HTS: -79

Results for COc1ccc(S(=O)(=O)NCCc2sc(-c3ccc(C)cc3)nc2C)cc1 ?
Tg IFNy HTS: inactive

Results for O=C(NCc1ccc2c(c1)OCO2)[C@H]1C=CCN1C(=O)NC1CCCCC1 ?
Tg IFNy HTS: inactive

Results for OC(CN1CCN(c2nc3ccccc3s2)CC1)c1ccc(Cl)cc1 (stereo not given) ?
Tg IFNy HTS: inactive

How did Cn1nc(CNc2ncccn2)c2c1CNCC2 do in these assays?
Tg IFNy HTS: inactive

Results for COCC1c2c(cnn2CC2CCOCC2)CCN1Cc1ccc(C)o1 (stereo not given) ?
Tg IFNy HTS: inactive

How did O=C1C(Cc2c[nH]c3ccccc23)N=C2c3ccccc3N=C(SCc3cc(=O)n4cc(Br)ccc4n3)N12 (stereo not given) do in these assays?
Tg IFNy HTS: inactive

How did C=C[C@@](C)(/C=C/c1ccc(O)cc1)CCC=C(C)C do in these assays?
Tg IFNy HTS: inactive

How did CCCCOc1ccc(C(=O)NCCc2sc(-c3ccc(Cl)cc3)nc2C)cc1 do in these assays?
Tg IFNy HTS: -74

Results for Cc1ccc2[nH]c(C(=O)N3CCCC3)c(NC(=O)c3ccc(Cl)cc3)c2c1 ?
Tg IFNy HTS: inactive

Screening data (PubChem BioAssay)
